Bioassay records from PubChem.
Sampled rows, rich in hits. Any-hit rate of the full collection: about 27%.
CYP2C19 inhib: inhibitors of human CYP2C19; CYP2C19 Supersomes, luciferin-H EGE luminescence, 30 min; inhibition, % at 5 µM; actives 21% (n = 96,000); AID 778; P33261;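 active means CYP2C19 inhibition above a set limit at 5 µM in the primary screen, cut at about 50% in these data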;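 further: plate controls were negative control wells for no effect and 2.5 mM tranylcypromine positive control for full effect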
CYP2C9 act: increases human cytochrome P450 2C9 activity. P11712. recombinant CYP2C9, luciferin-H conversion, luminescence; hits give high values; factor 1 = untreated enzyme, 0 = blocked. activation factor at 5 µM. actives 1.4% (n = 96,000);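 active means activation factor of 2 or more for CYP2C9 at a 5 µM dose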;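 further: 0 = sulfaphenazole-blocked wells and 1 = vehicle-only wells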
sEH act: soluble epoxide hydrolase (human) activation; purified human sEH enzymatic activity, activator screen; activation, % at 2 µM; AID 717; P34913; actives 0.04% (n = 91,000); in the data active means activation above about 37%
Target sequence (P34913 whole entry, looked up): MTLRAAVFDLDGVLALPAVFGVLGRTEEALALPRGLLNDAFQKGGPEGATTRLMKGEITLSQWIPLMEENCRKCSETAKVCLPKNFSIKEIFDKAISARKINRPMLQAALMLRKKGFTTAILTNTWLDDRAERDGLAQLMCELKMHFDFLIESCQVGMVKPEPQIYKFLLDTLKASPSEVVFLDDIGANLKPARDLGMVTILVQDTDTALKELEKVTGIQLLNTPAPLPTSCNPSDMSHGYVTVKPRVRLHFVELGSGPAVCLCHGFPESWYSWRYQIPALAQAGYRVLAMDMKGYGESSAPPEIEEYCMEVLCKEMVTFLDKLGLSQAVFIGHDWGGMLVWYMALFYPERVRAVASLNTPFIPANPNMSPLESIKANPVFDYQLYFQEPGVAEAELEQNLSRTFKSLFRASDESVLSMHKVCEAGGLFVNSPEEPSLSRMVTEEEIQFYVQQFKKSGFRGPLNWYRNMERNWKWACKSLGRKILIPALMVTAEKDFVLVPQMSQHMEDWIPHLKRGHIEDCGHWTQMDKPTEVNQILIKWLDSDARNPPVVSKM
CYP2C19 act: increases human CYP2C19 enzyme activity; recombinant CYP2C19, luciferin-H EGE luminescence; hits give high values; 0 = fully inhibited enzyme, 1 = untreated enzyme; activation factor at 5 µM; 96,000 tested, under 10 active; AID 1025;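 active means activation factor of at least 2 at 5 µM in the primary screen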;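 further: 0 = wells with 2.5 mM tranylcypromine and 1 = vehicle-only wells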
sEH inh: inhibitors of human soluble epoxide hydrolase; P34913; recombinant human sEH enzymatic activity assay; inhibition, % at 2 µM; actives 0.34% (n = 91,000); AID 707; in the data active means inhibition above about 80%
CYP2C9 inhib: inhibitors of human CYP2C9; P11712; CYP2C9 Supersomes, luciferin-H conversion, luminescence; inhibition, % at 5 µM; actives 20% (n = 96,000);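 active means blocking of liver enzyme CYP2C9 beyond about 50% at 5 µM, limit read from the data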
* marks the source's active call; other numbers are inactive results; nt = not tested or not shown.

SMILES	CYP2C19 inhib	CYP2C9 act	sEH act	CYP2C19 act	sEH inh	CYP2C9 inhib
COc1ccccc1NC(=O)CCc1nc(-c2cccs2)no1	84.6*	0.8	2.5	0.2	-2.2	23.5
O=C(/C=C(\c1ccc(Cl)cc1)n1cncn1)c1ccc(Cl)cc1	89.7*	0.9	0.3	0.1	2.1	7.8
COc1ccc(C(=O)N(CN2CCCC2=O)c2cc(C)on2)cc1OC	-2.8	1	nt	1	nt	0.5
CCOC(=O)C(=O)/C(=C\N(C)C)c1onc(-c2ccccc2Cl)c1C(=O)OC	44.1	0.3	0.9	0.6	1.4	66.6*
COc1cc2c(C(=O)N3CCN(c4ccccc4)CC3)c(C)oc2cc1Br	58.7*	0.2	-2.5	0.4	5.7	78.8*
COc1cc(S(=O)(=O)NCc2ccc3c(c2)OCO3)ccc1Cl	99.5*	0.7	5.1	0	-3.7	30.2
COc1cccc(C2=NOC(C(=O)Nc3ccc(C(C)=O)cc3)C2)c1 (centres undefined)	15.9	0.8	-2.6	0.8	5.3	22.3
CCOc1ccccc1OCCOc1cccc(C(F)(F)F)c1	19.7	1.4	4.6	0.8	-1.4	-35.3
COC(=O)c1cc2sccc2n1CC(=O)Nc1cccc(SC)c1	1.3	0.9	nt	1	nt	12.0
O=C(CSc1nnnn1C1CCCCC1)Nc1cccc(NC(=O)c2ccco2)c1	69.3*	0.2	nt	0.3	nt	77.2*
CCOC(=O)c1sc(C(=O)OCC)c(OCCO)c1OCCO	-1.7	0.8	-2.1	1	3.6	15.7
C=CCN1C(=NC(=O)CCC)SC2CS(=O)(=O)CC21 (centres undefined)	32.2	1	1.0	0.7	-1.3	1.4
N#Cc1c(N2CCOCC2)nc(N2CCCCC2)c2c1CCN(C1CCCCC1)C2	10.3	0.8	-40.8	0.9	40.9	25.0
O=c1c(Cl)c(N2CCN(S(=O)(=O)c3ccc(F)cc3)CC2)cnn1-c1cccc(Cl)c1	10.9	0.8	2.0	0.9	-0.2	18.9
Cc1ccc(C)c(N2CCN(C(=O)Cn3cccc3)CC2)c1	19.7	1	-9.2	0.8	9.7	-0.3
CC(NC(=O)c1cccs1)c1ccc2c(c1)OCO2 (centres undefined)	91.9*	0.2	-4.3	0.1	5.0	75.9*
Cc1cc(NC(=O)CSc2ncccn2)no1	nt	nt	-1.2	nt	0.5	nt
COc1cccc(-c2nn(C)c3sc(C(=O)NCc4ccc(C)cc4)cc23)c1	25.5	0.5	2.9	0.7	-6.0	53.7*
CC(C)CC(=O)Nc1nc2c(c(=O)[nH]1)CCCC2	-3.1	0.9	4.2	1	-6.3	11.6
Cc1ccc(Cl)cc1N1CCN(S(=O)(=O)c2cnc[nH]2)CC1	99.2*	0	-4.0	0	7.3	96.7*
CC1=C(C(=O)Nc2ccc(F)cc2)C(c2cccc(C)c2)n2nc(CCCO)nc2N1 (centres undefined)	-4.5	0.9	nt	1	nt	14.0
O=C(COc1ccccc1O)c1cccs1	27.2	1	nt	0.7	nt	-2.0
CCOC(=O)N1CC=C2C(C#N)=C(N)C(C#N)(C#N)[C@H](c3ccccc3OCC)[C@H]2C1	15.4	0.9	6.1	0.8	-5.9	12.6
COc1ccccc1-c1cc(C(=O)N2CCc3ccccc3C2)c2ccccc2n1	47.7	0.4	-14.8	0.5	15.4	63.7*
CCOc1ccc(NC(=O)c2ccccc2OCC(=O)c2ccccc2)cc1	61.3*	0.1	8.0	0.4	-6.5	88.1*
CC1(C)CC(=O)C2(CC3=C(CC(C)(C)CC3=O)O2)C(=O)C1	-3.1	1	-12.2	1	13.4	-4.6
O=C(Nc1cccc(Cl)c1)N(CCN1CCOCC1)Cc1ccccc1F	39.6	0.1	-10.9	0.6	10.1	92.5*
c1coc(CNc2ncnc3sc4c(c23)CCCCC4)c1	86.8*	0.1	10.4	0.1	-9.9	93.2*
CN(Cc1ccco1)C(=O)C(Cc1ccccc1)NS(=O)(=O)c1ccc2c(c1)CCC(=O)N2 (centres undefined)	55.9*	0.3	-15.8	0.4	15.2	71.2*
CN(CC(=O)NCCCN1CCOCC1)S(=O)(=O)c1ccc(Br)cc1	-11.6	1.1	-7.2	1.1	11.7	-6.2
